Values without a mark were called inactive.
Experiment: viability profiling in MM1S myeloma cells – cell-based, resazurin fluorescence, basal, 24 h, PK04 Diversity Set, profiling panel (AID 1174);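 also: MM1S multiple myeloma cell line; test concentration not given here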
Conditions: higher = more signal, called active from +8 up or from −8 down

Row | SMILES | z-score
1 | COC(=O)Cn1c(C(=O)N2CCCC2)cc2c1C[C@H]1CN(C(=O)c3ccccc3)[C@@](Cc3ccccc3)(C(=O)OC)[C@@H]21 | -0.694
2 | O=C1C[C@@](C(=O)NCCN2CCOCC2)(c2ccc([N+](=O)[O-])cc2)[C@@H](c2ccc(CO)cc2)N1C1CCCCC1 | 0.836
3 | CC(=O)NCCCC[C@@H]1NC(=O)[C@H]2C[C@@H](C(=O)NCCCCCCN(C)C)[C@@H](c3cccc(OCCO)c3)N2C1=O | -0.143
4 | CC(C)(C)OC(=O)CC[C@]1(C(=O)N2CCCCC2)N=C(c2ccc(OCCCO)cc2)O[C@H]1c1ccccc1 | -1.37
5 | CC(=O)NCCCC[C@@H]1NC(=O)[C@H]2C[C@@H](C(=O)NCCCCCCN(C)C)[C@@H](c3ccc(O)cc3)N2C1=O | -1.56
6 | O=C1C2C=CC(C(O)Cc3ccccc3)N(Nc3ccc([N+](=O)[O-])cc3)C2C(=O)N1c1ccccc1 (stereo not given) | -0.824
7 | C=C(COC)C(=O)CC[C@H](OC(=O)c1ccccc1-c1ccccc1C(=O)O)c1cccc(OCCO)c1 | -0.805
8 | C=CC[C@@]1(C(=O)NCC(O)CO)N=C(c2ccc(OCCCO)cc2)O[C@@H]1c1ccccc1CN=[N+]=[N-] (stereo not given in full) | -0.754
9 | O=C(CS)NCCCCCCNC(=O)[C@@H]1C[C@@H]2C(=O)N[C@@H](Cc3ccccc3)C(=O)N2[C@@H]1c1ccc(O)cc1 | 0.0515
10 | C=CC[C@]1(C(=O)N2CCCCC2)N=C(c2ccc(OCCCO)cc2)O[C@H]1c1ccccc1N=[N+]=[N-] | -1.91
